From PubChem BioAssay
TSHR antag – Antagonists of the Thyroid Stimulating Hormone Receptor: HTS campaign; Thyrotropin receptor (Homo sapiens), P16473; TSHR-expressing cells, TSH-stimulated cAMP HTRF, 2 h; hits give low values; activity change, negative = inhibition, % at 11.5 µM; 330,000 tested, 0.2% active; AID 504810, 2011;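 active means activity change below a set negative limit, meaning inhibition stronger than a set level, cut at about -70% in these data; inconclusive means activity change between two set negative limits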
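Cell-based HTRF cAMP assay; TSHR cells + compound, TSH EC80 (4nM final), 2 h, 37 deg C. Lysis with anti-cAMP cryptate and cAMP-d2, 30 min RT, read 665/620 nm.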
ELG1 repair inh – qHTS screen for small molecules that inhibit ELG1-dependent DNA repair in human embryonic kidney (HEK293T) cells expressing luciferase-tagged ELG1 | HEK293T ELG1-luciferase reporter, luminescence, 16 h; DNA damage induced by 5-fluorouridine | Potency, µM (top dose mostly 46.1 µM), hits mostly inhibitors | 330,000 tested, 2.3% active | AID 504467, 2011; further: nearly all actives have a fitted effect of over 55% in size
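Quantitative HTS, concentration-response format. 2,000 cells/well co-treated with 5-fluorouridine and compound, 16 hr in 5% CO2 at 37 °C; ONE-Glo luminescence read after 30 min.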
VP16 counter – VP16 counterscreen qHTS for inhibitors of ROR gamma transcriptional activity | Drosophila S2 Gal4-VP16 UAS-luciferase, luminescence, 20 h | Potency, µM (highest dose often 53.6 µM), usual class: inhibitors | 310,000 tested, 3.5% active;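 further: Gal4-VP16 expression switched on by copper sulfate through the metallothionein promoter; nearly all actives have a fitted effect of over 50% in size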
RORgamma inh – qHTS for inhibitors of ROR gamma transcriptional activity; Drosophila S2 Gal4-RORgamma UAS-luciferase reporter, 20 h; Potency, µM (titrated, usually from 53.6 µM), hits mostly inhibitors; 310,000 tested, 5.4% active; AID 2551, 2010; further: nearly all actives have a fitted effect of over 60% in size
Target sequence (P51450 whole entry, looked up, the tested form may be a part): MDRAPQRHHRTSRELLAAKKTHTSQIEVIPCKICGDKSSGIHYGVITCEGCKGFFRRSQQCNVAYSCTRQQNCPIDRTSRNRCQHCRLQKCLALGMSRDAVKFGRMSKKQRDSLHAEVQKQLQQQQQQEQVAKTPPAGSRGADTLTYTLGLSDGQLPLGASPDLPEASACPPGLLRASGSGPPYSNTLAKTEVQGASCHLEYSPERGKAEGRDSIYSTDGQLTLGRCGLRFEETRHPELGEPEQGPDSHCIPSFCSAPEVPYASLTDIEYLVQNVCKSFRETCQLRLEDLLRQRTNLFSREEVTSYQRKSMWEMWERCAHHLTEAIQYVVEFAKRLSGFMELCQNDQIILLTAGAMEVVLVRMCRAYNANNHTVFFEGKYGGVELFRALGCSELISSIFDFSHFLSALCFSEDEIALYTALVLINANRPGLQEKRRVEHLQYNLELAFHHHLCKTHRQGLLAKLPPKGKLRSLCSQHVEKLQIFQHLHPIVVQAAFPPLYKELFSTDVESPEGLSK
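A Gal4/UAS one-hybrid system in insect cells: metallothionein-promoter Gal4–ROR gamma fusion plus Photinus luciferase reporter. Copper sulfate 700 uM final, 20 hr ambient incubation, luminescent detection after 10 min with reagent.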
B2AR arrestin – qHTS assay of beta-arrestin-biased ligands of beta2-adrenergic receptor | Potency, µM (highest dose often 46.1 µM), most hits filed as activators | beta-arrestin recruitment to beta2AR, cell-based reporter | 330,000 tested, 0.02% active | Beta-2 adrenergic receptor (Homo sapiens), P07550; further: nearly all actives have a fitted effect of over 65% in size
Large screens that a line does not name were inactive. An excerpt weighted towards active compounds, which were near 7.5% of everything screened. Unless noted, the call rests on the fitted dose curve; in most records, active means well fitted curve in the direction sought with a large enough effect; inconclusive means small, poorly fitted or top-dose-only effect, or another doubt; inactive means no such curve, though single readings can be large; an effect the other way counts as inactive or inconclusive.

CCCc1ccc(/C=C2\C(=O)c3ccccc3C(O)=C2C(=O)OCC)cc1	ELG1 repair inh inconclusive, VP16 counter inconclusive, RORgamma inh 11µM
N=C(N)S/C=C\C(=O)O	VP16 counter 32µM, RORgamma inh 32µM (no result: TSHR antag, ELG1 repair inh, B2AR arrestin)
CC[C@H](C)[C@H](NC(=O)[C@H](CC(C)C)NC(=O)[C@H](CC(N)=O)NC(=O)[C@@H](NC(=O)[C@@H](N)Cc1ccc(O)cc1)[C@@H](C)CC)C(=O)N[C@@H](Cc1ccc(O)cc1)C(=O)N[C@@H](CCCN=C(N)N)C(=O)N[C@@H](CC(C)C)C(=O)N[C@@H](CCCN=C(N)N)C(=O)N[C@@H](Cc1ccc(O)cc1)C(N)=O	none (no result: TSHR antag, ELG1 repair inh, B2AR arrestin)
Cc1ccccc1Nc1oc(-c2ccccc2)nc1CCc1ccccc1	none (no result: TSHR antag, ELG1 repair inh, B2AR arrestin)
CC(C)C(=O)NC(=S)Nc1ccc(CN2CCOCC2)cc1	RORgamma inh inconclusive
COc1ccc(C(=O)O)c(O)c1OC	none (no result: TSHR antag, ELG1 repair inh, B2AR arrestin)
Cc1cc(N2CCN(c3ccccc3)CC2)n2c(n1)nc1ccccc12	ELG1 repair inh inconclusive
Cc1ccc2nc(C)c(C(=O)NN=C3CCCCCC3)n2c1	ELG1 repair inh inconclusive, RORgamma inh 12.6µM
COc1ccc(N2CCN(C(=O)CCCn3c(=S)[nH]c4cc5c(cc4c3=O)OCO5)CC2)cc1	ELG1 repair inh 21µM, VP16 counter inconclusive, RORgamma inh 7.1µM
CC1(C)Oc2cc3c(cc2O1)OC(C)(C)O3	none (no result: TSHR antag, ELG1 repair inh, B2AR arrestin)
Cc1ccnc(SCCn2c(N3CCN(Cc4ccccc4)CC3)nc3c2c(=O)[nH]c(=O)n3C)n1	ELG1 repair inh 9.2µM
Cn1c(N2CCN(c3ccccn3)CC2)nc2c1c(=O)n(Cc1ccc(Cl)cc1)c(=O)n2C	ELG1 repair inh 16.4µM
COc1ccc(CCN(C)C(=O)c2c(C)noc2C)cc1OC	none (no result: VP16 counter, RORgamma inh)
Cc1onc(-c2ccccc2)c1C(=O)NNC(=S)NC(=O)c1ccc2c(c1)OCO2	ELG1 repair inh inconclusive, RORgamma inh 2.5µM
O=C(/C=C/c1ccccc1)NC(=S)Nc1ccc(CN2CCOCC2)cc1	ELG1 repair inh inconclusive, VP16 counter inconclusive, RORgamma inh 4µM
C/C(=N\NC(=O)c1nnn(-c2nonc2N)c1-c1ccccc1)c1ccccc1O	ELG1 repair inh 1.8µM, VP16 counter 6.3µM, RORgamma inh 1.8µM
Nc1c(-c2ccccc2)cnc2c(-c3ccccc3)cnn12	ELG1 repair inh inconclusive, VP16 counter 7.1µM, RORgamma inh 6.3µM
CC(C)[C@@H](CC(=O)N[C@@H]1CCNC[C@H]1C(=O)N[C@H](CC(=O)N[C@@H](CCC(=O)O)CC(=O)O)Cc1ccccc1)NC(=O)C[C@H](Cc1ccccc1)NC(=O)[C@@H]1CNCC[C@H]1N	none (no result: TSHR antag, ELG1 repair inh, B2AR arrestin)
Cc1ccccc1OCC(=O)NNC(=O)C1CCN(c2ncnc3sc(C)c(C)c23)CC1	ELG1 repair inh 21µM (no result: VP16 counter, RORgamma inh)
COc1cc(/C=C/c2nc3ccccc3s2)cc(OC)c1O	ELG1 repair inh inconclusive
Cc1cc(C)nc(N=Nc2c(O)n(Cc3ccc(Cl)cc3)c3ccccc23)n1	ELG1 repair inh 23.1µM, VP16 counter 3.55µM, RORgamma inh 5.62µM
C=CCNC(=S)Nc1ccc(N(C)C)cc1	ELG1 repair inh inconclusive, VP16 counter inconclusive, RORgamma inh 11µM
Cc1ccc(Cl)cc1NC(=O)C1CCCN(S(=O)(=O)c2c(C)noc2C)C1 (centres undefined)	ELG1 repair inh inconclusive
Cc1ccccc1C(=O)Nc1cccc(-c2ccc(N3CCOCC3)nn2)c1	ELG1 repair inh inconclusive (no result: VP16 counter, RORgamma inh)
O=c1[nH]cnc2c1c(-c1ccccc1)cn2-c1ccccc1	none
Cn1c(=O)c2c(nc(N/N=C/c3cccs3)n2Cc2ccccc2)n(C)c1=O	ELG1 repair inh 6.5µM, VP16 counter inconclusive, RORgamma inh inconclusive
CC[C@H](C)Cc1cn([C@@H](CCCN=C(NC(=O)OC(C)(C)C)NC(=O)OC(C)(C)C)C(=O)NCCCCCCCCCCC(=O)N2CCN(C(=O)OC(C)(C)C)CC2)nn1	ELG1 repair inh 7.3µM (no result: VP16 counter, RORgamma inh)
Clc1ccc(/C=N\Nc2ccccc2)cc1	none
CC(C)CO/N=C1/C[C@@H](O)[C@@H](O)[C@@H]2[C@@H]3C(=O)N(Cc4ccccc4)C(=O)[C@H]3CC[C@@H]12	none (no result: TSHR antag, ELG1 repair inh, B2AR arrestin)
O=c1c(-c2cccs2)nc2cncnc2n1Cc1ccc(F)cc1	none (no result: TSHR antag, ELG1 repair inh, B2AR arrestin)
Cn1c(CCN2CCN(c3ccccn3)CC2)nc2cc(NS(=O)(=O)c3ccccc3)ccc21	ELG1 repair inh 9.2µM
CC(C)CC(C)c1cc(N)nc2nc3ccccc3n12 (centres undefined)	RORgamma inh 16µM
Cc1ccccc1C(=O)Nc1cccc(NC(=S)NC(=O)c2cccs2)c1	ELG1 repair inh inconclusive, VP16 counter inconclusive, RORgamma inh inconclusive
Cn1c(=O)c2c(nc(N/N=C/c3cccnc3)n2Cc2ccc(F)cc2)n(C)c1=O	none
COc1ccc(C2CC(c3ccc(OC)cc3)n3nc(NC(=O)c4cccs4)nc3N2)cc1 (centres undefined)	VP16 counter inconclusive, RORgamma inh 5µM
Cc1ccc(S(=O)(=O)NCC(=O)Nc2ccc(C(F)(F)F)cc2)cc1	none
Cc1ccc(OCC(=O)NNc2c3ccccc3nc3ccccc23)cc1	ELG1 repair inh inconclusive, VP16 counter 12.6µM, RORgamma inh 10µM
CCC(=O)Nc1nc(C)c(-c2csc(Nc3cccc(O)c3)n2)s1	ELG1 repair inh 2.6µM, RORgamma inh inconclusive
COc1cccc(-c2nc(NCCN3CCOCC3)c3ccccc3n2)c1	none (no result: TSHR antag, ELG1 repair inh, B2AR arrestin)
COCCn1c(=O)c(-c2cc(F)cc(F)c2)nc2cnc(N3CCOCC3)nc21	none (no result: TSHR antag, ELG1 repair inh, B2AR arrestin)
Cc1cc(NC(=O)CSc2ccnc(=O)[nH]2)no1	none (no result: VP16 counter, RORgamma inh)
O=C(CN1C(=O)NC2(CCc3ccccc32)C1=O)c1ccc(F)c(F)c1 (centres undefined)	none (no result: VP16 counter, RORgamma inh)
COc1ccc(NC(=O)CN(C)C(=O)c2c(C)nn(Cc3ccccc3)c2C)cc1	none (no result: VP16 counter, RORgamma inh)
CC(Sc1nc2c(cc1C#N)CCCCC2)C(=O)O (centres undefined)	none
Nc1nc2c([N+](=O)[O-])cccc2s1	ELG1 repair inh inconclusive
CSc1ccc(S(=O)(=O)Nc2ccc3c(c2)NC(=O)CC3)cc1	ELG1 repair inh 8.2µM, VP16 counter inconclusive
O=C(Cc1ccccc1Nc1c(Cl)cccc1Cl)OCO/N=[N+](\[O-])N1CCCC1	VP16 counter 17.8µM, RORgamma inh inconclusive (no result: TSHR antag, ELG1 repair inh, B2AR arrestin)
CC(C)COc1ccc(-c2cc(C(=O)NN)[nH]n2)cc1	ELG1 repair inh inconclusive, VP16 counter inconclusive, RORgamma inh 13µM
COc1cc(CN2CCN(Cc3ccc([N+](=O)[O-])cc3)CC2)c([N+](=O)[O-])cc1OC	ELG1 repair inh 18µM
CCCCC(=O)NC(=S)Nc1ccccc1C(=O)Nc1ccccc1	none
CCCCCCCCCCCCCCCC[n+]1ccc(/C=N/O)cc1	ELG1 repair inh inconclusive, VP16 counter 7.1µM, RORgamma inh inconclusive
CC1CN(c2nc3c(c(=O)n(Cc4ccc(Cl)c(Cl)c4)c(=O)n3C)n2C)CC(C)O1 (centres undefined)	ELG1 repair inh inconclusive
CCCn1c(C)nc2c(N(CCOC)CCOC)nc(C)nc21	none (no result: TSHR antag, ELG1 repair inh, B2AR arrestin)
COc1cc(C2NC(=O)c3ccccc3O2)cc(OC)c1OC (centres undefined)	none
